# Compounds without any hit were thinned out: in the full panel of roughly 79,000, 15% have a hit. Unmarked numbers belong to inactive results. Activity calls are given as the source filed them. No stated cut-off is given here; in the data, active means growth inhibition above about 70%; inactive means the rest.
# Legend:
# [1] = NCI Yeast Anticancer Drug Screen. Data for the rad52 strain (AID 147);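 further: 0% = growth of vehicle-treated control cultures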; conditions: S. cerevisiae rad52 mutant growth inhibition, active compounds read high
# Method in brief: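 Growth of repair-deficient yeast cells was compared between compound-treated and vehicle-treated cultures to give percent inhibition.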
# [2] = NCI Yeast Anticancer Drug Screen. Data for the wt1 strain (AID 149);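 further: 0% = growth of vehicle-treated wt1 cultures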; conditions: S. cerevisiae wt1 strain (SPY 50644) growth inhibition, active compounds read high
# Method in brief: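 wt1 strain grown with compound or vehicle; inhibition taken from the growth difference.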
# [3] = NCI Yeast Anticancer Drug Screen. Data for the rad50EPP+ strain (AID 151);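 further: 0% = growth of vehicle-treated control cultures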; conditions: S. cerevisiae rad50 mutant strain, active compounds read high
# Method in brief: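 Measured: growth inhibition of rad50EPP+ yeast. Reference: vehicle-treated controls. Screen uses strains with defined genetic alterations in DNA damage repair or cell cycle control.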
# [4] = NCI Yeast Anticancer Drug Screen. Data for the mgt1 strain (AID 153); conditions: S. cerevisiae mgt1 mutant growth inhibition, active compounds read high
# Method in brief: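 Compounds were applied to mgt1 mutant yeast, and growth was then compared against vehicle-treated control cultures to give percent inhibition.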
# [5] = NCI Yeast Anticancer Drug Screen. Data for the rad50 strain (AID 155);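 further: 0% = growth of vehicle-only cultures of the same strain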; conditions: S. cerevisiae rad50 strain growth inhibition, active compounds read high
# Method in brief: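 DNA repair mutant yeast, compound exposure, growth read-out; inhibition is taken relative to vehicle.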
# [6] = NCI Yeast Anticancer Drug Screen. Data for the mec2-1 strain (AID 157); conditions: S. cerevisiae mec2-1 strain, active compounds read high
# Method in brief: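 Compounds were applied to mec2-1 yeast cells. Their growth was then compared with that of vehicle-treated cultures to give growth inhibition.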
# [7] = NCI Yeast Anticancer Drug Screen. Data for the rad14 strain (AID 159);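 further: 0% = growth of vehicle-treated control cultures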; conditions: S. cerevisiae rad14 strain growth inhibition, active compounds read high
# Method in brief: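 DNA repair-defective yeast, compound-exposed; % growth inhibition derived by comparison with vehicle-treated controls.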
# [8] = NCI Yeast Anticancer Drug Screen. Data for the sgs1 mgt1 strain (AID 161);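 further: 0% = growth of cultures given vehicle only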; conditions: S. cerevisiae sgs1 mgt1 strain, active compounds read high
# Method in brief: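 Percent growth inhibition was derived by comparing compound-exposed mutant yeast with vehicle-exposed cultures. The strain carries alterations in DNA damage repair.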
# [9] = NCI Yeast Anticancer Drug Screen. Data for the CLN2oe strain (AID 163);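 further: 0% = growth of vehicle-only control cultures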; conditions: S. cerevisiae CLN2oe strain, active compounds read high
# Method in brief: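 Cells of an engineered yeast line with disturbed cell-cycle regulation are treated with compound. Inhibition of growth is then calculated relative to the vehicle-treated reference.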
# [10] = NCI Yeast Anticancer Drug Screen. Data for the cln2 rad14 strain (AID 165);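 further: 0% = growth equal to vehicle treated cultures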; conditions: S. cerevisiae cln2 rad14 strain, active compounds read high
# Method in brief: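 Strain: cln2 rad14 yeast, altered in cell cycle control and DNA damage repair. Read-out: growth inhibition vs vehicle.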
# [11] = NCI Yeast Anticancer Drug Screen. Data for the bub3 strain (AID 167); conditions: S. cerevisiae bub3 mutant strain, active compounds read high
# Method in brief: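 In this screen, a yeast mutant lacking normal mitotic checkpoint function is challenged with compound. Relative growth versus vehicle gives the inhibition value.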
# [12] = NCI Yeast Anticancer Drug Screen. Data for the wt2 strain (AID 169);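 further: 0% = growth of vehicle-treated yeast cultures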; conditions: S. cerevisiae wt2 strain growth inhibition, active compounds read high
# Method in brief: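 Growth of compound-treated yeast is measured and expressed as inhibition relative to vehicle-only controls.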
# [13] = NCI Yeast Anticancer Drug Screen. Data for the mlh1 strain (AID 171);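 further: 0% = growth of vehicle-treated control cultures of the same strain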; conditions: S. cerevisiae mlh1 strain growth inhibition, active compounds read high
# Method in brief: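 Test agents were incubated with yeast bearing a defined DNA damage repair or cell cycle control alteration; values are growth inhibition normalised to vehicle-treated cultures.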
# [14] = NCI Yeast Anticancer Drug Screen. Data for the sgs1 strain (AID 173);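 further: 0% = growth of vehicle-only control cultures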; conditions: S. cerevisiae sgs1 mutant, active compounds read high
# Method in brief: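 Strain with an altered DNA repair or cell cycle pathway exposed to compound. Growth then measured. Value = inhibition versus vehicle control.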
# [15] = NCI Yeast Anticancer Drug Screen. Data for the mlh1 rad18 strain (AID 175); conditions: S. cerevisiae mlh1 rad18 strain growth inhibition, active compounds read high
# Method in brief: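 A repair-deficient yeast strain is exposed to test compound, and growth is scored relative to vehicle-treated controls.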
# [16] = at 5.0 µM (retest, dose inferred, filed as 0.5)
# [17] = at 50.0 µM (retest, dose inferred, filed as 5.0)
smiles,measurement,setting,value
CCOc1ccc2c(c1)c(CC(=O)O)cn2C,growth inhibition,[1]; at 1.2 µM,0%
same,growth inhibition,[1]; at 3.7 µM,7%
same,growth inhibition,[1]; at 11.0 µM,20%
same,growth inhibition,[1]; at 33.0 µM,60%
same,growth inhibition,[1]; at 100.0 µM,85% (active)
same,growth inhibition,[2]; at 1.2 µM,-4%
same,growth inhibition,[2]; at 3.7 µM,-3%
same,growth inhibition,[2]; at 11.0 µM,3%
same,growth inhibition,[2]; at 33.0 µM,28%
same,growth inhibition,[2]; at 100.0 µM,54%
same,growth inhibition,[3]; at 1.2 µM,6%
same,growth inhibition,[3]; at 3.7 µM,27%
same,growth inhibition,[3]; at 11.0 µM,71% (active)
same,growth inhibition,[3]; at 33.0 µM,94% (active)
same,growth inhibition,[3]; at 100.0 µM,97% (active)
same,growth inhibition,[4]; at 1.2 µM,-3%
same,growth inhibition,[4]; at 3.7 µM,-6%
same,growth inhibition,[4]; at 11.0 µM,1%
same,growth inhibition,[4]; at 33.0 µM,18%
same,growth inhibition,[4]; at 100.0 µM,51%
same,growth inhibition,[5]; at 1.2 µM,-6%
same,growth inhibition,[5]; at 3.7 µM,7%
same,growth inhibition,[5]; [16],-74%
same,growth inhibition,[5]; at 11.0 µM,48%
same,growth inhibition,[5]; at 33.0 µM,92% (active)
same,growth inhibition,[5]; [17],94% (active)
same,growth inhibition,[5]; at 50.0 µM,32.8%
same,growth inhibition,[5]; at 100.0 µM,98% (active)
same,growth inhibition,[6]; at 1.2 µM,1%
same,growth inhibition,[6]; at 3.7 µM,-2%
same,growth inhibition,[6]; [16],-40%
same,growth inhibition,[6]; at 11.0 µM,-7%
same,growth inhibition,[6]; at 33.0 µM,27%
same,growth inhibition,[6]; [17],3%
same,growth inhibition,[6]; at 50.0 µM,38.6%
same,growth inhibition,[6]; at 100.0 µM,48%
same,growth inhibition,[7]; at 1.2 µM,4%
same,growth inhibition,[7]; at 3.7 µM,7%
same,growth inhibition,[7]; at 11.0 µM,20%
same,growth inhibition,[7]; at 33.0 µM,57%
same,growth inhibition,[7]; at 100.0 µM,75% (active)
same,growth inhibition,[8]; [16],-38%
same,growth inhibition,[8]; [17],63%
same,growth inhibition,[8]; at 50.0 µM,23.4%
same,growth inhibition,[9]; at 1.2 µM,-3%
same,growth inhibition,[9]; at 3.7 µM,-1%
same,growth inhibition,[9]; at 11.0 µM,6%
same,growth inhibition,[9]; at 33.0 µM,24%
same,growth inhibition,[9]; at 100.0 µM,40%
same,growth inhibition,[10]; [16],-47%
same,growth inhibition,[10]; [17],-21%
same,growth inhibition,[10]; at 50.0 µM,18.8%
same,growth inhibition,[11]; at 1.2 µM,-10%
same,growth inhibition,[11]; at 3.7 µM,0%
same,growth inhibition,[11]; [16],-49%
same,growth inhibition,[11]; at 11.0 µM,12%
same,growth inhibition,[11]; at 33.0 µM,50%
same,growth inhibition,[11]; [17],81% (active)
same,growth inhibition,[11]; at 50.0 µM,79.8% (active)
same,growth inhibition,[11]; at 100.0 µM,87% (active)
same,growth inhibition,[12]; at 1.2 µM,-3%
same,growth inhibition,[12]; at 3.7 µM,-3%
same,growth inhibition,[12]; at 11.0 µM,-3%
same,growth inhibition,[12]; at 33.0 µM,16%
same,growth inhibition,[12]; at 100.0 µM,61%
same,growth inhibition,[13]; at 1.2 µM,5%
same,growth inhibition,[13]; at 3.7 µM,-4%
same,growth inhibition,[13]; at 11.0 µM,13%
same,growth inhibition,[13]; at 33.0 µM,42%
same,growth inhibition,[13]; at 100.0 µM,75% (active)
same,growth inhibition,[14]; at 1.2 µM,-1%
same,growth inhibition,[14]; at 3.7 µM,-3%
same,growth inhibition,[14]; at 11.0 µM,21%
same,growth inhibition,[14]; at 33.0 µM,63%
same,growth inhibition,[14]; at 100.0 µM,89% (active)
same,growth inhibition,[15]; [16],-81%
same,growth inhibition,[15]; [17],92% (active)
same,growth inhibition,[15]; at 50.0 µM,88.2% (active)
Cc1ccc2ccc3cccc4ccc1c2c34,growth inhibition,[1]; at 1.2 µM,-1%
same,growth inhibition,[1]; at 3.7 µM,0%
same,growth inhibition,[1]; at 11.0 µM,5%
same,growth inhibition,[1]; at 33.0 µM,23%
same,growth inhibition,[1]; at 100.0 µM,27%
same,growth inhibition,[2]; at 1.2 µM,-2%
same,growth inhibition,[2]; at 3.7 µM,-2%
same,growth inhibition,[2]; at 11.0 µM,-3%
same,growth inhibition,[2]; at 33.0 µM,2%
same,growth inhibition,[2]; at 100.0 µM,15%
same,growth inhibition,[3]; at 1.2 µM,-2%
same,growth inhibition,[3]; at 3.7 µM,4%
same,growth inhibition,[3]; at 11.0 µM,20%
same,growth inhibition,[3]; at 33.0 µM,33%
same,growth inhibition,[3]; at 100.0 µM,31%
same,growth inhibition,[4]; at 1.2 µM,-1%
same,growth inhibition,[4]; at 3.7 µM,-1%
same,growth inhibition,[4]; at 11.0 µM,-3%
same,growth inhibition,[4]; at 33.0 µM,-3%
same,growth inhibition,[4]; at 100.0 µM,18%
same,growth inhibition,[5]; at 1.2 µM,4%
same,growth inhibition,[5]; at 3.7 µM,49%
same,growth inhibition,[5]; [16],-1%
same,growth inhibition,[5]; at 11.0 µM,21%
same,growth inhibition,[5]; at 33.0 µM,37%
same,growth inhibition,[5]; [17],41%
same,growth inhibition,[5]; at 50.0 µM,25.6%
same,growth inhibition,[5]; at 100.0 µM,66%
same,growth inhibition,[6]; at 1.2 µM,-1%
same,growth inhibition,[6]; at 3.7 µM,0%
same,growth inhibition,[6]; [16],3%
same,growth inhibition,[6]; at 11.0 µM,2%
same,growth inhibition,[6]; at 33.0 µM,13%
same,growth inhibition,[6]; [17],12%
same,growth inhibition,[6]; at 50.0 µM,4.75%
same,growth inhibition,[6]; at 100.0 µM,26%
same,growth inhibition,[7]; at 1.2 µM,1%
same,growth inhibition,[7]; at 3.7 µM,0%
same,growth inhibition,[7]; at 11.0 µM,3%
same,growth inhibition,[7]; at 33.0 µM,14%
same,growth inhibition,[7]; at 100.0 µM,23%
same,growth inhibition,[8]; [16],-3%
same,growth inhibition,[8]; [17],20%
same,growth inhibition,[8]; at 50.0 µM,10.6%
same,growth inhibition,[9]; at 1.2 µM,-7%
same,growth inhibition,[9]; at 3.7 µM,-2%
same,growth inhibition,[9]; at 11.0 µM,-4%
same,growth inhibition,[9]; at 33.0 µM,-13%
same,growth inhibition,[9]; at 100.0 µM,13%
same,growth inhibition,[10]; [16],-3%
same,growth inhibition,[10]; [17],6%
same,growth inhibition,[10]; at 50.0 µM,14.2%
same,growth inhibition,[11]; at 1.2 µM,-1%
same,growth inhibition,[11]; at 3.7 µM,0%
same,growth inhibition,[11]; [16],2%
same,growth inhibition,[11]; at 11.0 µM,2%
same,growth inhibition,[11]; at 33.0 µM,26%
same,growth inhibition,[11]; [17],44%
same,growth inhibition,[11]; at 50.0 µM,61.5%
same,growth inhibition,[11]; at 100.0 µM,58%
same,growth inhibition,[12]; at 1.2 µM,-1%
same,growth inhibition,[12]; at 3.7 µM,7%
same,growth inhibition,[12]; at 11.0 µM,-3%
same,growth inhibition,[12]; at 33.0 µM,-2%
same,growth inhibition,[12]; at 100.0 µM,18%
same,growth inhibition,[13]; at 1.2 µM,-2%
same,growth inhibition,[13]; at 3.7 µM,-2%
same,growth inhibition,[13]; at 11.0 µM,-5%
same,growth inhibition,[13]; at 33.0 µM,3%
same,growth inhibition,[13]; at 100.0 µM,30%
same,growth inhibition,[14]; at 1.2 µM,-3%
same,growth inhibition,[14]; at 3.7 µM,-1%
same,growth inhibition,[14]; at 11.0 µM,2%
same,growth inhibition,[14]; at 33.0 µM,23%
same,growth inhibition,[14]; at 100.0 µM,42%
same,growth inhibition,[15]; [16],-3%
same,growth inhibition,[15]; [17],52%
same,growth inhibition,[15]; at 50.0 µM,70.3% (active)

# From PubChem BioAssay (NCI)
